In the library only some 8.9% were active in any assay of this set; here they are far more common.
ALOX12 inhib – qHTS Assay for Inhibitors of 12-hLO (12-human lipoxygenase) | Polyunsaturated fatty acid lipoxygenase ALOX12 (Homo sapiens), P18054 | purified 12-hLO, xylenol orange hydroperoxide absorbance | Potency, µM (series often up to 57.1 µM), inactives show at the top dose activity change, negative = inhibition, actives largely listed as inhibitors | 0.12% of 150,000 active | AID 1452, 2008; also: potency is read from the fitted curve at half-maximal effect; nearly all actives have a fitted effect of over 55% in size
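Xylenol orange chromogenic assay: hydroperoxide from 12hLO oxidises Fe(II), giving red-shifted Fe(III)-XO absorbance. Conditions: 150 nM enzyme, 40 uM arachidonic acid, 25 mM Hepes pH 7.0, 0.01% Triton X-100, 30 min, room temperature.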
IMPase Li inh – qHTS Assay for Identifying the Cell-Membrane Permeable IMPase Inhibitors: Potentiation with Lithium | CHO-M1 cells, IP1 TR-FRET (IP-One), carbachol + lithium | Potency, µM (titrated, usually from 59.4 µM), for the others: at the top dose activity, negative = IMPase inhibition, usual class: inhibitors | 0.35% of 210,000 active;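 also: IP1 builds up when IMPase is blocked and the TR-FRET signal falls; potency is read from the fitted curve at half-maximal effect; plate controls were basal vehicle for no effect and high inhibitor control for full effect; nearly all actives have a fitted effect of over 50% in size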
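CHO cells stably expressing M1 receptor (2000/well, cultured 16–30 h) treated 30 min at 37C with compound plus low lithium. Cytosolic IP1 by TR-FRET (665/620 ratio and 620 channel) after 10 min lysis; AC50 by Hill fit.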
ALDH1A1 block – qHTS Assay for Inhibitors of Aldehyde Dehydrogenase 1 (ALDH1A1) | Aldehyde dehydrogenase 1A1 (Homo sapiens), P00352 | Purified ALDH1A1, NADH fluorescence, propionaldehyde substrate | Potency, µM (series often up to 75.3 µM), for inactives: at the top dose activity, negative = inhibition, hits mostly inhibitors | 7.3% of 220,000 active | AID 1030, 2008; active = well fitted inhibition curve with a large enough effect, not every such curve was filed as active; inconclusive = small, poorly fitted or top-dose-only effect, or another doubt; inactive = no such curve, though single readings can be large or run the other way;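 also: potency is read from the fitted curve at half-maximal effect; plate controls were no enzyme wells and a reference inhibitor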
Target sequence (P00352 whole entry, looked up): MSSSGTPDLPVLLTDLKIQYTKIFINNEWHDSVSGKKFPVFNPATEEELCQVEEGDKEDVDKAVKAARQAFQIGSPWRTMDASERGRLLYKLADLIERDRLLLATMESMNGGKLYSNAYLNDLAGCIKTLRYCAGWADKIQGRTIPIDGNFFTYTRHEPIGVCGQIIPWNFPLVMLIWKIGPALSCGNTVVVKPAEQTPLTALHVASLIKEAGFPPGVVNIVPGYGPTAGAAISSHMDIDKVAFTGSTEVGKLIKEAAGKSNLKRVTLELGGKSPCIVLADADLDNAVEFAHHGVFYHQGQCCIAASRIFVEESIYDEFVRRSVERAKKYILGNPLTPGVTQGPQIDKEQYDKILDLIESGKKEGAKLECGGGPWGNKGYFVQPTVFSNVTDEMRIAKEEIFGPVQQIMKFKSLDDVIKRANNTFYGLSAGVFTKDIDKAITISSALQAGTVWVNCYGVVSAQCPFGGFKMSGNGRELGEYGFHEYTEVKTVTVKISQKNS
HPGD inh – qHTS Assay for Inhibitors of HPGD (15-Hydroxyprostaglandin Dehydrogenase); purified HPGD, NADH fluorescence kinetic, PGE2 substrate; Potency, µM, for the others: at the highest dose activity change, negative = inhibition, usual class: inhibitors; 4.3% of 150,000 active; AID 894, 2007; active = well fitted inhibition curve with a large enough effect, not every such curve was filed as active; inconclusive = small, poorly fitted or top-dose-only effect, or another doubt; inactive = no such curve, though single readings can be large or run the other way; also: potency is read from the fitted curve at half-maximal effect
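NADH formation kinetics: reaction with 30 uM PGE2 and 1 mM NAD+ (final), 20 nM enzyme, Tris-HCl pH 8 with Tween 20, after 15 min compound preincubation at room temperature. Fluorescence change, last versus first of five reads.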
IMPase cell inh – qHTS Assay for Identifying the Cell-Membrane Permeable IMPase Inhibitors | 120,000 tested, under 10 active | Inositol monophosphatase 1 (Rattus norvegicus), P97697 | CHO-M1 cells, IP1 accumulation, HTRF TR-FRET ratio | AID 901, 2007 | inhibition (IP1 accumulation), % at 46.1 µM; active = well fitted curve in the direction sought with a large enough effect in the signal ratio, not every such curve was filed as active; inconclusive = small, poorly fitted or top-dose-only effect, or a change in a side signal; inactive = no such curve, though single readings can be large or run the other way; the % refers to the signal ratio;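 also: cells stimulated with carbachol in lithium chloride buffer; plate controls were DMSO basal wells for no effect and reference inhibitor wells for full effect; higher means more IMPase inhibition seen as more IP1 and lower FRET ratio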
Target sequence (P97697 whole entry, looked up): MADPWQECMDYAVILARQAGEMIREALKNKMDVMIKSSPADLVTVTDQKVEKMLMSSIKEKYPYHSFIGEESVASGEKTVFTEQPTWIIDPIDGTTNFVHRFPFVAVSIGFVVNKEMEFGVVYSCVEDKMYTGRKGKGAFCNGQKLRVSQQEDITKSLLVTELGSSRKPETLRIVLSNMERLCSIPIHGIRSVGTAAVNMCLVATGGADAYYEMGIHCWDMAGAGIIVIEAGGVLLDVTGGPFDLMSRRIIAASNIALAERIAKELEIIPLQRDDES
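Carbachol-driven Gq signalling in CHO-M1 cells (2000/well) generates IP1. Compounds that block IMPase raise IP1 and so reduce the FRET signal from Eu-anti-IP1 and d2-IP1 after a 10 min room-temperature lysis.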
NPSR antag – qHTS Assay for Antagonists of the Neuropeptide S Receptor: cAMP Signal Transduction | AID 1461, 2008 | 1% of 220,000 active | Potency, µM (top dose mostly 38.3 µM), inactives show at the top dose activity change, negative = inhibition, usual class: inhibitors | CHO-NPSR cells, cAMP TR-FRET, antagonist mode; also: potency is read from the fitted curve at half-maximal effect; nearly all actives have a fitted effect of over 50% in size
The depositor's hits bear a star; ? = inconclusive; . = not tested or not shown; ! = not confirmed by another sample; [ ] = remark or other dose. Unless noted, calls follow the shape of the dose curve; as a rule, active = well fitted curve in the direction sought with a large enough effect; inconclusive = small, poorly fitted or top-dose-only effect, or another doubt; inactive = no such curve, though single readings can be large; an effect the other way counts as inactive or inconclusive. Unless noted, % is scaled to controls: 0 for no effect and ±100 for the full control effect.

SMILES	ALOX12 inhib	IMPase Li inh	ALDH1A1 block	HPGD inh	IMPase cell inh	NPSR antag
COC(=O)C1=C(N)OC2=C(C(=O)CC(C)(C)C2)C1c1cccs1 (stereo unspecified)	-4%	-1%[38.3 µM]	-11%	22µM*	-4	-17%[46.1 µM]
CN1C[C@@H]2C[C@@H](c3ccc(C#CC(C)(C)O)s3)N3CCC[C@@]23C1=O	.	6%	5%	.	.	12%
C=CCOC(=O)/C(=C/c1ccco1)NC(=O)/C=C/c1ccccc1	-18%	51%[38.3 µM]	16µM*	-29%	-1	-25%[46.1 µM]
CC1CCN(C(=O)c2ccc(SCc3ccccc3F)c([N+](=O)[O-])c2)CC1	-8%	18%	?	25µM*	1	-35%
Cc1ncsc1CCOC(=O)c1cccnc1	-5%	-2%[38.3 µM]	0%	-4%	7	8%[46.1 µM]
CC(=O)Nc1ccc(S(=O)(=O)Nc2nc3ccc([N+](=O)[O-])cc3s2)cc1	.	0%	14µM*	.	.	11%
O=C(NNS(=O)(=O)c1ccc(C(=O)NC2CCCC2)cc1)c1ccncc1	.	-1%	2.8µM*	.	.	6%
Cc1ccc(C(=O)Nc2nnc(-c3ccco3)o2)cc1	?	2%	7%	-8%	.	20%
O=C(CCl)Nc1ccc(N=Nc2ccccc2)cc1	-3%	0%	0.4µM*	-23%	.	-48%
CCOC(=O)c1cc(-c2ccc(/C=C3/C(=O)NC(=O)C(C#N)=C3C)o2)ccc1Cl	-20%	-20%[38.3 µM]	8.9µM*	22µM*	-5	-17%[46.1 µM]
Cc1ccc(Cc2cnc(NC(=O)C3=NCCN3)s2)cc1	.	-3%	-3%	.	.	6%
COc1cc2nc(CN(C)CC(=O)Nc3ccc(N4CCOCC4)cc3)[nH]c(=O)c2cc1OC	-9%	-2%[38.3 µM]	28µM*	?	17	-28%[46.1 µM]
Cc1ccc(-c2ccc(/C=N/N=C3/NC(=O)C(CC(=O)O)S3)o2)c([N+](=O)[O-])c1 (stereo unspecified)	-10%	1%[38.3 µM]	-4%	18µM*	3	-9%[46.1 µM]
Cc1cccc(NC(=S)NNc2ncc(C(F)(F)F)cc2Cl)c1	-16%	2%	28µM*	-18%	.	11%
O=C(c1ccc(Br)cc1)N1CCCC1	2%	-11%[38.3 µM]	-7%	7.9µM*	-6	-2%[46.1 µM]
CCN(CC)C1=N/C(=C\c2ccc(OC)cc2)C(=O)N1c1ccccc1	1%	7%	?	-20%	.	-18%
N#C/C(=C(/O)c1ccc(C(=O)c2ccccc2)cc1)c1nc2ccccc2[nH]1	.	.	15%	.	.	-11%
CCCCOc1ccc(CSc2nc(C)[nH]c2[N+](=O)[O-])cc1[N+](=O)[O-]	.	.	.	.	.	-35%
COc1ccc(NS(=O)(=O)c2ccc(OC)c3ccccc23)cn1	-19%	1%[38.3 µM]	7.1µM*	-20%	1	-15%[46.1 µM]
Cc1ccc2cc(N)ccc2n1	.	-5%	2%	.	.	12%
CCOC(=O)CN1C(=O)C(O)(CC(=O)c2ccc3c(c2)CCCC3)c2ccccc21 (stereo unspecified)	-6%	-1%	10µM*	-4%	-12	-8%[46.1 µM]
CCOC(=O)c1c(-c2ccc(C)o2)csc1NC(=O)CSc1nncs1	?	8%[38.3 µM]	11µM*	20µM*	8	?
CC(=O)N(CCC(c1ccccc1)c1ccco1)Cc1cccs1 (stereo unspecified)	0%	35%[38.3 µM]	1.4µM*	28µM*	9	-29%[46.1 µM]
Cc1cc(/C=C2/NC(=O)N(c3ccccc3)C2=O)c(C)n1C(C)C	-8%	2%	?	-7%	.	-24%
O=C(CSc1ncn(-c2ccccc2)n1)NCc1ccccc1	-6%	29%[38.3 µM]	-3%	-10%	?	-11%[46.1 µM]
SMILES	ALOX12 inhib	IMPase Li inh	ALDH1A1 block	HPGD inh	IMPase cell inh	NPSR antag
COCCNC(=O)c1ccc2c(c1)NC(=O)CS2	-4%	-1%[38.3 µM]	8%	35µM*	0	-2%[46.1 µM]
FC(F)(F)c1cccc(Cc2noc(CN(Cc3ccccn3)CC3CCCO3)n2)c1 (stereo unspecified)	.	.	.	.	.	-31%
Cc1ccc(/C=c2\sc3n(c2=O)CN(c2ccc(Br)cc2)CN=3)o1	-23%	7%[38.3 µM]	14µM*	-17%	4	-27%[46.1 µM]
CC1(C)Cc2c(sc3c2C(=O)N(c2ccccc2)C2=NCCN23)CS1	5%	1%[38.3 µM]	?	-19%	2	-11%[46.1 µM]
CC1CCN(C(=O)/C=C/c2ccc(C(C)(C)C)cc2)CC1	-2%	9%	5%	16µM*	.	-28%
COc1cc(/C=N/NC(=O)c2cccnc2)ccc1OCC(=O)Nc1ccc(C)cc1	-3%	-16%	?	?	.	5%
C=C1c2ccccc2O[C@H](C(=O)OCC)C1OC (mixture of isomers)	4%[0.00818 µM]	6%	32µM*	-11%	.	.
Cc1cc(C)c[n+](-c2[nH]c(=O)sc2/C=N/NC([S-])=Nc2ccccc2)c1	0%	5%	?	28µM*	-3	-6%
CCCC(C)C(=O)Nc1cc([N+](=O)[O-])ccc1F (stereo unspecified)	-2%	-5%	13%	-4%	.	10%
O=C(O)c1[nH]c2ccc([N+](=O)[O-])cc2c1-c1ccccc1	.	.	.	.	.	7%
COc1ccc(NC(=O)c2cc(C(C)C)on2)cc1OC	3%	-9%[38.3 µM]	?	-14%	3	-3%[46.1 µM]
Cc1ccc(C(=O)Nc2c(C)n(C)n(-c3ccccc3)c2=O)cc1S(=O)(=O)N1CCOCC1	0%	2%[38.3 µM]	8%	-7%	1	-1%[46.1 µM]
COc1cccc(C(=O)CN2CCN(S(=O)(=O)c3cccc([N+](=O)[O-])c3)CC2)c1	-3%	0%	18µM*	-10%	1	-12%[46.1 µM]
C=CCn1c(=S)[nH]c2nc3c(cc2c1=O)CCCC3	0%	17%[38.3 µM]	?	-15%	-2	24%[46.1 µM]
CCc1cc2c(=O)n(CCC(C)C)c(=S)[nH]c2s1	.	0%	16µM*	.	.	-30%
CCC(C)NC(=O)c1ccc2c(Cl)c3c(nc2c1)CCC3 (stereo unspecified)	.	.	.	.	.	-22%
